About 83,000 compounds went through this panel and 20% of them were active in at least one assay; those are over-represented in the sample as a whole.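 The test compound was applied at a single concentration to cells in 96-well plates for 48 hours, and percent growth was recorded.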 Activity calls are given as the source filed them. Rule for the calls: active = growth percent below 10; inactive = the rest.
Columns and labels:
Assay in all cases: NCI-60 one-dose screen, 48 h (100 = growth as untreated, 0 = no growth, -100 = all killed)
Conditions in all cases: 10 µM unless noted
NCI-H23 lung = system: NCI-H23 lung
NCI-H226 lung = system: NCI-H226 lung
NCI-H322M lung = system: NCI-H322M lung
HOP-62 NSCLC = system: HOP-62 NSCLC
NCI-H460 lung = system: NCI-H460 lung
HOP-92 NSCLC = system: HOP-92 NSCLC
NCI-H522 lung = system: NCI-H522 lung
A549/ATCC NSCLC = system: A549/ATCC NSCLC
786-0 renal = system: 786-0 renal
COLO 205 colon = system: COLO 205 colon

Measured: growth

CN(C)c1ccc2cc(-c3nc4ccccc4s3)c(N)nc2c1
inactive: NCI-H23 lung 50.8% | NCI-H226 lung 119% | NCI-H322M lung 49.8% | HOP-62 NSCLC 40.3% | NCI-H460 lung 19.6% | HOP-92 NSCLC 85.1% | NCI-H522 lung 17% | A549/ATCC NSCLC 28.3% | 786-0 renal 35.3% | COLO 205 colon 84.1%

CCOC(=O)c1noc2c1CCc1c-2cn(Cc2ccc(OC)cc2)c1-c1cc(OC)c(OC)c(OC)c1
inactive: NCI-H23 lung 42.9% | NCI-H226 lung 40.8% | NCI-H322M lung 52.2% | HOP-62 NSCLC 22.8% | HOP-92 NSCLC 63.4% | A549/ATCC NSCLC 43.5% | 786-0 renal 34.7%
active: NCI-H460 lung 8.9% | NCI-H522 lung 3.83% | COLO 205 colon 1.98%

CC(=O)Oc1ccc(C(OC(C)=O)OC(C)=O)cc1
inactive: NCI-H23 lung 95.4% | NCI-H226 lung 108% | NCI-H322M lung 98.9% | HOP-62 NSCLC 95% | NCI-H460 lung 111% | HOP-92 NSCLC 113% | NCI-H522 lung 85.4% | A549/ATCC NSCLC 108% | 786-0 renal 95.3% | COLO 205 colon 112%

O=C(Nc1cccc(-n2ccc3c(NC(=O)c4ccccc4)nccc32)c1)Nc1cc(C(F)(F)F)cc(C(F)(F)F)c1
active: NCI-H23 lung 3.76% | NCI-H460 lung 2.99% | HOP-92 NSCLC -13% | NCI-H522 lung -46.5% | A549/ATCC NSCLC 7.57% | COLO 205 colon -36.3%
inactive: NCI-H226 lung 26.3% | NCI-H322M lung 46% | HOP-62 NSCLC 35.6% | 786-0 renal 13.4%

Fc1ccc(Nc2ncnc3ccc(-c4cn[nH]c4)cc23)cc1Cl
inactive: NCI-H23 lung 80.3% | NCI-H226 lung 57.1% | NCI-H322M lung 15.9% | HOP-62 NSCLC 66.2% | NCI-H460 lung 55.5% | HOP-92 NSCLC 54.6% | NCI-H522 lung 10.3% | A549/ATCC NSCLC 49.5% | 786-0 renal 61.5% | COLO 205 colon 60.7%

COc1ccc2c(c1)OC(N)=C(C#N)C2c1ccc(F)cc1 (stereo not given)
inactive: NCI-H23 lung 49.9% | NCI-H226 lung 80.9% | NCI-H322M lung 55.7% | HOP-62 NSCLC 41.3% | NCI-H460 lung 15.8% | HOP-92 NSCLC 59.8% | A549/ATCC NSCLC 45.9% | 786-0 renal 28.1% | COLO 205 colon 30.6%
active: NCI-H522 lung -10.1%

COc1cc2ncn3c(=O)c4c5c(sc4nc3c2cc1OC)CCCCC5
inactive: NCI-H23 lung 89.3% | NCI-H226 lung 74.5% | NCI-H322M lung 90.9% | HOP-62 NSCLC 91% | NCI-H460 lung 99.5% | HOP-92 NSCLC 81.9% | NCI-H522 lung 99.9% | A549/ATCC NSCLC 104% | 786-0 renal 106% | COLO 205 colon 98%

c1ccc(CNCCN(CCNCc2ccccn2)Cc2ccc3ccccc3c2)nc1
inactive: NCI-H23 lung 21.5% | NCI-H322M lung 12.2% | NCI-H522 lung 14.1%
active: NCI-H226 lung -17.9% | HOP-62 NSCLC -17.4% | NCI-H460 lung -7.2% | HOP-92 NSCLC -7.66% | A549/ATCC NSCLC -14.5% | 786-0 renal -46.4% | COLO 205 colon -5.97%

CCCCN(CCCC)c1ccc(C(=N)c2ccc(N(C)C)cc2)cc1
active: NCI-H23 lung -46.1% | NCI-H226 lung -46.4% | NCI-H322M lung -32% | HOP-62 NSCLC -84% | NCI-H460 lung -88.5% | HOP-92 NSCLC -32.7% | NCI-H522 lung -66.1% | A549/ATCC NSCLC 3.26% | 786-0 renal -84.4% | COLO 205 colon -93.8%

CS(=O)(=O)OCC(COS(C)(=O)=O)C(c1ccccc1)c1ccccc1
inactive: NCI-H23 lung 96.9% | NCI-H226 lung 103% | NCI-H322M lung 97.9% | HOP-62 NSCLC 91.2% | NCI-H460 lung 110% | HOP-92 NSCLC 85.2% | NCI-H522 lung 95.4% | A549/ATCC NSCLC 92.3% | 786-0 renal 99.4% | COLO 205 colon 124%

CC(=O)c1cc2c(N)c(C(=O)Nc3cccc(Cl)c3)sc2nc1C
inactive: NCI-H23 lung 91% | NCI-H226 lung 87.3% | NCI-H322M lung 77.7% | HOP-62 NSCLC 90.4% | NCI-H460 lung 45.7% | HOP-92 NSCLC 58.3% | NCI-H522 lung 72.9% | A549/ATCC NSCLC 39.3% | 786-0 renal 89.1% | COLO 205 colon 40.7%

NC(CCCC(N)C(=O)c1ccccc1)C(=O)O (stereo not given)
inactive: NCI-H23 lung 98.4% | NCI-H226 lung 102% | NCI-H322M lung 87.7% | HOP-62 NSCLC 90.3% | NCI-H460 lung 112% | HOP-92 NSCLC 116% | NCI-H522 lung 64.4% | A549/ATCC NSCLC 92.8% | 786-0 renal 102% | COLO 205 colon 104%

COc1cc(C(=O)C[n+]2ccccc2)ccc1OC(C)=O
inactive: NCI-H23 lung 106% | NCI-H226 lung 96.3% | NCI-H322M lung 106% | HOP-62 NSCLC 94.6% | NCI-H460 lung 99% | HOP-92 NSCLC 91.5% | NCI-H522 lung 98% | A549/ATCC NSCLC 98.3% | 786-0 renal 90.9% | COLO 205 colon 104%

COc1ccc(C[C@H](N)C(=O)N[C@@H]2[C@@H](CO)OC(n3cnc4c(N(C)C)ncnc43)[C@@H]2O)cc1 (stereo not given in full)
active: NCI-H23 lung -39.4% | NCI-H226 lung -65.2% | NCI-H322M lung -65.2% | HOP-62 NSCLC -57.8% | NCI-H460 lung -67% | HOP-92 NSCLC -67.1% | NCI-H522 lung -68.7% | A549/ATCC NSCLC -57.9% | 786-0 renal -87.6% | COLO 205 colon -63.2%

O=C1c2ccccc2OC=C(c2ccccc2)N1CCCCNc1ccc(F)cc1
inactive: NCI-H23 lung 90.1% | NCI-H226 lung 87.5% | NCI-H322M lung 90.3% | HOP-62 NSCLC 85.1% | NCI-H460 lung 97.9% | HOP-92 NSCLC 21.8% | NCI-H522 lung 69.5% | A549/ATCC NSCLC 68.9% | 786-0 renal 68.2% | COLO 205 colon 67.6%

COc1ccccc1S(=O)(=O)Nc1ccc2c3c(cc(-c4cnn(C)c4)nc13)C(=O)N2C
inactive: NCI-H23 lung 46.6% | NCI-H226 lung 61.9% | NCI-H322M lung 47.4% | HOP-62 NSCLC 33.3% | NCI-H460 lung 46.9% | HOP-92 NSCLC 27.4% | NCI-H522 lung 36% | A549/ATCC NSCLC 38.6% | 786-0 renal 43.8% | COLO 205 colon 15.8%

CCCC(C)(C)COC(=O)c1cccc(N)c1
inactive: NCI-H23 lung 103% | NCI-H226 lung 87.8% | NCI-H322M lung 80.9% | HOP-62 NSCLC 92.5% | NCI-H460 lung 108% | HOP-92 NSCLC 85% | NCI-H522 lung 60.6% | A549/ATCC NSCLC 89.7% | 786-0 renal 93.6% | COLO 205 colon 110%

C=C1C(=O)O[C@H]2[C@H]1CC/C(COC(=O)c1ccc(Br)cc1)=C\CC[C@@]1(C)O[C@@H]21
inactive: NCI-H23 lung 32.6% | NCI-H322M lung 60.5% | HOP-62 NSCLC 25.8% | NCI-H460 lung 25.7% | A549/ATCC NSCLC 16.2%
active: NCI-H226 lung -55.8% | HOP-92 NSCLC -73% | NCI-H522 lung -78.1% | 786-0 renal -61% | COLO 205 colon -67.2%

O=C1COc2ccccc2C(=O)N1CCCCN1CCCCC1
inactive: NCI-H23 lung 94% | NCI-H226 lung 93% | NCI-H322M lung 104% | HOP-62 NSCLC 78.2% | NCI-H460 lung 104% | HOP-92 NSCLC 61.5% | NCI-H522 lung 71.5% | A549/ATCC NSCLC 96.4% | 786-0 renal 82.4% | COLO 205 colon 87.6%

COc1cc(/C=C/C(=O)N2CCC=CC2=O)cc(OC)c1OC
active: NCI-H522 lung -68.2% | COLO 205 colon 5.08%
inactive: NCI-H23 lung 62.3% | NCI-H226 lung 109% | NCI-H322M lung 84.3% | HOP-62 NSCLC 82.8% | NCI-H460 lung 76% | HOP-92 NSCLC 28.9% | A549/ATCC NSCLC 72.3% | 786-0 renal 29.5%
